Structures can show the parent of a compound that is named as a salt. ± gives the standard deviation of the averaged measurements. Some results are limits rather than exact numbers.

The subject of the experiment is Toxoplasma gondii RH (in HFF). Put plainly: parasite growth relative to the screen mean (all compounds = 100%); higher = less inhibition of parasite growth. The settings on record: 5 µM; 72 h; oxygen 21 %. The gist of the method:
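Library compounds, held as 10 mM DMSO stocks, were pinned to 5 µM final onto confluent human foreskin fibroblasts in 96-well plates. The cells were infected within 2 h with RH β-Gal–GFP Toxoplasma (MOI 1:5), grown 72 h at 21% O2, and assayed for parasite number by CPRG β-Gal using in-plate standard curves. Growth is reported relative to the screen mean, in which all compounds = 100%, averaged over two screens, and CellTiter-Blue checked uninfected host-cell viability.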
`CC1(C)Oc2ccc(C#N)cc2[C@H](N2CCCC2=O)[C@H]1O` [Cromakalim]: the parasite growth worked out at 127 ± 5.1%. Consider `Clc1ccc(-c2nc3sccn3c2/C=N/OCc2ccc(Cl)c(Cl)c2)cc1`, for which the parasite growth was 110 ± 8.4%. For `CCCN(C/C=C/I)C1CCc2cccc(O)c2C1` (stereo not drawn) [8-Hydroxy-PIPAT oxalate] the value was 190 ± 23%; for `COc1ccc(Br)cc1S(=O)(=O)NC(=O)/C=C/c1ccccc1Cc1ccc2ccccc2c1`, 125 ± 12%.

`COc1cccc(-c2cc(=O)c3ccccc3o2)c1N` returned a parasite growth of 93.9 ± 37%.

`O=c1c(-c2ccc(O)cc2)coc2cc(O)ccc12` [Daidzein] returned a parasite growth of 77.8 ± 43%. For `CC(Cc1ccccc1)(NC(=O)CN)c1ccccc1` (stereo not drawn) [Remacemide hydrochloride] the value was 129 ± 5.9%; for `CCn1c(=O)[nH]c2ccccc21`, 67.92 ± 0.3%. In the case of `COC(=O)c1c(-c2cc(OC)c(OC)c(OC)c2)c2ccnc(OCc3ncccn3)c2c(=O)n1Cc1ccnc(C)c1` [T 0156 hydrochloride] it was 89.9 ± 14%; in that of `Nc1nc2ccc(Cl)cc2c2nc(-c3ccco3)nn12`, 131 ± 14%; in that of `O=C(O)Cc1cccc(OCCCN(Cc2cccc(C(F)(F)F)c2Cl)CC(c2ccccc2)c2ccccc2)c1` [GW 3965 hydrochloride], 105 ± 15%. For `CSc1ccc2c(c1)C(N1CCN(C)CC1)Cc1ccccc1S2` (stereo not drawn) [Methiothepin maleate], the parasite growth is under 0%. In the case of `C[C@H]1O[C@H](O[C@H]2[C@H](O)[C@@H](O)[C@@H](O[C@H]3[C@H](O)[C@@H](O)C(O)O[C@@H]3CO)O[C@@H]2CO)[C@H](O)[C@@H](O)[C@@H]1N[C@H]1C=C(CO)[C@@H](O)[C@H](O)[C@H]1O` (stereo partly drawn) [Acarbose] it was 114 ± 36%.

These data come from the supplement of paper PMC4894684.
